# From PubChem BioAssay AID1159580 (chemical genetic matrix, 2015)
# Among all 5,500 compounds or so, about 2,000 (36%) were called active. Inconclusive results (about 18%) are left out. The list shows a part of the results. Unmarked numbers belong to inactive results. Cut-off read from the data, not from the text of the source: active = normalized growth mostly below about 0.91 (no sharp cut-off); inconclusive = no clear call, values can overlap the other calls; inactive = mostly above about 0.92.
# Assay: chemical genetic growth profiling, strain panel (AID 1159580);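 note: tested at 20 µM; growth read once vehicle control cultures reached saturation at 30 °C; 1 = growth at the plate median or of vehicle wells; lower values mean less growth of the strain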
# Settings: growth OD
structure (smiles),measurement,setting,value
COc1ccc(-c2cc(=O)c3c(OC(C)=O)cc(OC(C)=O)cc3o2)cc1,normalized growth,"S. cerevisiae deletion strains, locus YJR066W, strain TOR1, stronger effect = lower value",0.922
same,normalized growth,"S. cerevisiae deletion strains, locus YJR075W, strain HOC1, stronger effect = lower value",0.946
same,normalized growth,"S. cerevisiae deletion strains, locus YKL009W, strain mrt4, stronger effect = lower value",0.994
same,normalized growth,"S. cerevisiae deletion strains, locus YKL068W, stronger effect = lower value",0.972
same,normalized growth,"S. cerevisiae deletion strains, locus YKL085W, strain MDH1 (second series), stronger effect = lower value",0.968
same,normalized growth,"S. cerevisiae deletion strains, locus YKL085W, strain MDH1, stronger effect = lower value",0.968
same,normalized growth,"S. cerevisiae deletion strains, locus YKL160W, strain elf1, stronger effect = lower value",0.974
same,normalized growth,"S. cerevisiae deletion strains, locus YKL190W, strain CNB1, stronger effect = lower value",0.967
same,normalized growth,"S. cerevisiae deletion strains, locus YKR001C, strain vps1, stronger effect = lower value",0.941
same,normalized growth,"S. cerevisiae deletion strains, locus YKR026C, strain gcn3, stronger effect = lower value",0.985
same,normalized growth,"S. cerevisiae deletion strains, locus YKR091W, strain srl3, stronger effect = lower value",0.999
same,normalized growth,"S. cerevisiae deletion strains, locus YLL001W, strain dnm1, stronger effect = lower value",0.937
same,normalized growth,"S. cerevisiae deletion strains, locus YLL026W, stronger effect = lower value",0.985
same,normalized growth,"S. cerevisiae deletion strains, locus YLL041C, strain sdh2, stronger effect = lower value",0.992
same,normalized growth,"S. cerevisiae deletion strains, locus YLR027C, strain aat2, stronger effect = lower value",0.984
same,normalized growth,"S. cerevisiae deletion strains, locus YLR039C, strain RIC1, stronger effect = lower value",0.824
same,normalized growth,"S. cerevisiae deletion strains, locus YLR058C, strain SHM2, stronger effect = lower value",0.957
same,normalized growth,"S. cerevisiae deletion strains, locus YLR102C, strain apc9, stronger effect = lower value",0.959
same,normalized growth,"S. cerevisiae deletion strains, locus YLR113W, strain HOG1, stronger effect = lower value",0.805 (active)
same,normalized growth,"S. cerevisiae deletion strains, locus YLR221C, strain rsa3, stronger effect = lower value",0.973
same,normalized growth,"S. cerevisiae deletion strains, locus YLR258W, strain gsy2, stronger effect = lower value",0.971
same,normalized growth,"S. cerevisiae deletion strains, locus YLR262C, strain YPT6 (second series), stronger effect = lower value",0.914
same,normalized growth,"S. cerevisiae deletion strains, locus YLR262C, strain YPT6, stronger effect = lower value",0.807
same,normalized growth,"S. cerevisiae deletion strains, locus YLR268W, strain sec22, stronger effect = lower value",0.964
same,normalized growth,"S. cerevisiae deletion strains, locus YLR320W, strain mms22, stronger effect = lower value",0.965
same,normalized growth,"S. cerevisiae deletion strains, locus YLR330W, strain CHS5, stronger effect = lower value",0.929
same,normalized growth,"S. cerevisiae deletion strains, locus YLR342W, strain FKS1 (second series), stronger effect = lower value",1.01
same,normalized growth,"S. cerevisiae deletion strains, locus YLR342W, strain FKS1, stronger effect = lower value",1
same,normalized growth,"S. cerevisiae deletion strains, locus YLR357W, strain rsc2, stronger effect = lower value",0.894
same,normalized growth,"S. cerevisiae deletion strains, locus YLR370C, strain arc18, stronger effect = lower value",0.992
same,normalized growth,"S. cerevisiae deletion strains, locus YLR371W, strain rom2, stronger effect = lower value",0.952
same,normalized growth,"S. cerevisiae deletion strains, locus YLR384C, strain iki3, stronger effect = lower value",0.981
same,normalized growth,"S. cerevisiae deletion strains, locus YLR418C, strain cdc73, stronger effect = lower value",0.685 (active)
same,normalized growth,"S. cerevisiae deletion strains, locus YML016C, strain PPZ1, stronger effect = lower value",0.924
same,normalized growth,"S. cerevisiae deletion strains, locus YML032C, strain rad52, stronger effect = lower value",0.964
same,normalized growth,"S. cerevisiae deletion strains, locus YML120C, strain ndi1, stronger effect = lower value",0.973
same,normalized growth,"S. cerevisiae deletion strains, locus YML124C, strain tub3, stronger effect = lower value",0.958
same,normalized growth,"S. cerevisiae deletion strains, locus YMR058W, strain fet3, stronger effect = lower value",0.983
same,normalized growth,"S. cerevisiae deletion strains, locus YMR078C, strain ctf18, stronger effect = lower value",0.963
same,normalized growth,"S. cerevisiae deletion strains, locus YMR125W, strain sto1, stronger effect = lower value",0.965
same,normalized growth,"S. cerevisiae deletion strains, locus YMR129W, stronger effect = lower value",0.981
same,normalized growth,"S. cerevisiae deletion strains, locus YMR205C, strain PFK2, stronger effect = lower value",0.976
same,normalized growth,"S. cerevisiae deletion strains, locus YMR223W, strain ubp8, stronger effect = lower value",0.946
same,normalized growth,"S. cerevisiae deletion strains, locus YMR231W, strain pep5, stronger effect = lower value",0.994
same,normalized growth,"S. cerevisiae deletion strains, locus YMR307W, strain GAS1, stronger effect = lower value",0.913
same,normalized growth,"S. cerevisiae deletion strains, locus YNL067W, strain RPL9B, stronger effect = lower value",0.945
same,normalized growth,"S. cerevisiae deletion strains, locus YNL071W, strain lat1, stronger effect = lower value",0.893 (active)
same,normalized growth,"S. cerevisiae deletion strains, locus YNL183C, strain NPR1, stronger effect = lower value",0.84
same,normalized growth,"S. cerevisiae deletion strains, locus YNL209W, strain ssb2, stronger effect = lower value",0.996
same,normalized growth,"S. cerevisiae deletion strains, locus YNL233W, strain BNI4, stronger effect = lower value",0.89
same,normalized growth,"S. cerevisiae deletion strains, locus YNL248C, strain rpa49, stronger effect = lower value",0.955
same,normalized growth,"S. cerevisiae deletion strains, locus YNL250W, strain rad50, stronger effect = lower value",0.958
same,normalized growth,"S. cerevisiae deletion strains, locus YNL271C, strain bni1, stronger effect = lower value",0.986
same,normalized growth,"S. cerevisiae deletion strains, locus YNL298W, strain CLA4, stronger effect = lower value",0.968
same,normalized growth,"S. cerevisiae deletion strains, locus YNL307C, strain MCK1, stronger effect = lower value",0.878 (active)
same,normalized growth,"S. cerevisiae deletion strains, locus YNL322C, strain KRE1 (second series), stronger effect = lower value",0.952
same,normalized growth,"S. cerevisiae deletion strains, locus YNR049C, strain mso1, stronger effect = lower value",0.992
same,normalized growth,"S. cerevisiae deletion strains, locus YNR052C, strain pop2, stronger effect = lower value",0.949
same,normalized growth,"S. cerevisiae deletion strains, locus YOL006C, strain TOP1, stronger effect = lower value",0.97
same,normalized growth,"S. cerevisiae deletion strains, locus YOL012C, strain htz1",0.936
same,normalized growth,"S. cerevisiae deletion strains, locus YOL147C, strain pex11, stronger effect = lower value",0.945
same,normalized growth,"S. cerevisiae deletion strains, locus YOR001W, strain rrp6, stronger effect = lower value",0.967
same,normalized growth,"S. cerevisiae deletion strains, locus YOR061W, strain CKA2, stronger effect = lower value",1
same,normalized growth,"S. cerevisiae deletion strains, locus YOR069W, strain VPS5, stronger effect = lower value",0.959
same,normalized growth,"S. cerevisiae deletion strains, locus YOR070C, strain gyp1, stronger effect = lower value",0.999
same,normalized growth,"S. cerevisiae deletion strains, locus YOR080W, strain dia2, stronger effect = lower value",0.989
same,normalized growth,"S. cerevisiae deletion strains, locus YOR083W, strain WHI5, stronger effect = lower value",0.984
same,normalized growth,"S. cerevisiae deletion strains, locus YOR106W, strain vam3, stronger effect = lower value",0.988
same,normalized growth,"S. cerevisiae deletion strains, locus YOR136W, strain idh2, stronger effect = lower value",0.978
same,normalized growth,"S. cerevisiae deletion strains, locus YOR144C, strain elg1, stronger effect = lower value",0.961
same,normalized growth,"S. cerevisiae deletion strains, locus YOR184W, strain ser1, stronger effect = lower value",0.982
same,normalized growth,"S. cerevisiae deletion strains, locus YOR231W, strain MKK1, stronger effect = lower value",0.876
same,normalized growth,"S. cerevisiae deletion strains, locus YOR265W, strain rbl2, stronger effect = lower value",0.99
same,normalized growth,"S. cerevisiae deletion strains, locus YOR270C, strain vph1, stronger effect = lower value",0.889
same,normalized growth,"S. cerevisiae deletion strains, locus YOR290C, strain snf2, stronger effect = lower value",0.949
same,normalized growth,"S. cerevisiae deletion strains, locus YOR316C, strain cot1, stronger effect = lower value",0.942
same,normalized growth,"S. cerevisiae deletion strains, locus YPL051W, strain arl3, stronger effect = lower value",0.954
same,normalized growth,"S. cerevisiae deletion strains, locus YPL055C, strain LGE1, stronger effect = lower value",0.906
same,normalized growth,"S. cerevisiae deletion strains, locus YPL078C, strain atp4, stronger effect = lower value",0.967
same,normalized growth,"S. cerevisiae deletion strains, locus YPL106C, strain sse1, stronger effect = lower value",0.922
same,normalized growth,"S. cerevisiae deletion strains, locus YPL240C, strain hsp82, stronger effect = lower value",0.987
same,normalized growth,"S. cerevisiae deletion strains, locus YPL241C, strain CIN2, stronger effect = lower value",0.973
same,normalized growth,"S. cerevisiae deletion strains, locus YPL256C, strain CLN2, stronger effect = lower value",0.756 (active)
same,normalized growth,"S. cerevisiae deletion strains, locus YPR119W, strain clb2, stronger effect = lower value",0.958
same,normalized growth,"S. cerevisiae deletion strains, locus YPR141C, strain kar3, stronger effect = lower value",0.953
same,normalized growth,"S. cerevisiae deletion strains, locus YPR163C, strain tif3, stronger effect = lower value",0.981
same,normalized growth,"S. cerevisiae deletion strains, locus YPR167C, strain met16, stronger effect = lower value",0.946
same,normalized growth,"S. cerevisiae deletion strains, strain wtn01, stronger effect = lower value",0.987
same,normalized growth,"S. cerevisiae strains, strain wild type, stronger effect = lower value",0.971
